JMJD2A Tudor inh: qHTS Assay for Inhibitors of JMJD2A-Tudor Domain | AlphaScreen JMJD2A-Tudor / H3K4me3 peptide binding | Potency, µM (doses to about 114 µM), for inactives: at the top dose activity change, negative = inhibition, most hits filed as inhibitors | Lysine-specific demethylase 4A (Homo sapiens), O75164 | 390,000 tested, 4.4% active | AID 504339, 2011; also: % is scaled to controls: 0 for no effect and ±100 for the full control effect; nearly all actives have a fitted effect of over 50% in size
G9a inh: qHTS Assay for Inhibitors of Histone Lysine Methyltransferase G9a; Histone-lysine N-methyltransferase EHMT2 (Homo sapiens), Q96KQ7; G9a H3K9 monomethylation, AlphaScreen, 2 h; Potency, µM (doses to about 102 µM), for inactives: top-dose activity, negative = inhibition, hits mostly inhibitors; 350,000 tested, 8.8% active; also: % is scaled to controls: 0 for no effect and ±100 for the full control effect; nearly all actives have a fitted effect of over 75% in size
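AlphaScreen detection with an anti-monomethyl H3K9 antibody quantified product after a 2 h room-temperature reaction containing 500 nM biotinylated H3K9 peptide, 20 µM SAM and 20 nM enzyme, which had been preincubated 15 min with compound.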
BAZ2B block: qHTS Assay for Inhibitors of BAZ2B | AlphaScreen BAZ2B-H3K14Ac peptide displacement | Potency, µM (doses to about 114 µM), without a hit: at the top dose activity change, negative = inhibition, hits mostly inhibitors | 360,000 tested, 4.4% active | AID 504333, 2011; also: % is scaled to controls: 0 for no effect and ±100 for the full control effect; nearly all actives have a fitted effect of over 60% in size
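Complex of BAZ2B and biotin-H3K14Ac (50 nM apiece) forms over 30 min at RT, then faces library compounds up to 110 uM for another 30 min; AlphaScreen beads added, 20 min dark incubation, luminescence read.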
HP1b binding inh: HTS for Inhibitors of HP1-beta Chromodomain Interactions with Methylated Histone Tails; 390,000 tested, 0.56% active; AID 540317, 2011; AlphaScreen HP1-beta / biotin-H3K9me3 peptide binding; Potency, µM (top dose mostly 114 µM), for the others: at the top dose activity change, negative = inhibition, hits mostly inhibitors; Chromobox protein homolog 1 (Homo sapiens), P83916; also: nearly all actives have a fitted effect of over 70% in size
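HP1-beta protein (50 nM final) preincubated 30 min at room temperature with biotinylated H3(1-18)K9me3 peptide (50 nM) in PBS pH 7.4, 0.01% Tween-20, then compound added for 30 min. AlphaScreen streptavidin donor/nickel chelate acceptor beads (10 ug/mL final), 30 min dark, luminescence read.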
Sfp PPTase inh: qHTS Assay for Inhibitors of Bacillus subtilis Sfp phosphopantetheinyl transferase (PPTase); Potency, µM, for the others: largest response in the series, negative = inhibition, usual class: inhibitors; 310,000 tested, 3.5% active; Biochemical Sfp PPTase activity, qHTS; 4'-phosphopantetheinyl transferase ffp (Bacillus subtilis), Q9F4F7; AID 1490, 2009;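 also: the enzyme is Sfp with the accession as filed and its product quenches rhodamine fluorescence; 0% = enzyme reaction without inhibitor and -100% = no enzyme wells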
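After 15 min at room temperature with compound, 15 nM Sfp received 5 uM rhodamine-CoA plus 12.5 uM BHQ-2-ybbR (50 mM Hepes pH 7.6, 10 mM MgCl2). Rate came from the fluorescence difference over 30 min, ex 525/em 598 nm.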
* = called active by the depositor; ? = inconclusive; . = no result given; ! = repeats disagree; [ ] = remark or other dose. Hits are enriched below; roughly 12% of the tested compounds scored in any of these assays. Calls follow the shape of the dose curve; as a rule, active = well fitted curve in the direction sought with a large enough effect; inconclusive = small, poorly fitted or top-dose-only effect, or another doubt; inactive = no such curve, though single readings can be large; an effect the other way counts as inactive or inconclusive. Potency is read from the fitted curve at half-maximal effect.

SMILES	JMJD2A Tudor inh	G9a inh	BAZ2B block	HP1b binding inh	Sfp PPTase inh
Cc1ccc(S(=O)(=O)N2CC3CCC2C3)cc1 (stereo not drawn)	-1.2%	-17.5%	-8.6%	15.8%	9.7%
COc1ccc(-n2c(C)ccc2C)c([N+](=O)[O-])c1	?	.	?	?	9.9%
NC(=O)CN1C(=O)C(=O)N(Cc2ccc(Cl)cc2)C1=O	-24.6%	12.1%	0.0%	20.8%	18.3%
CC(NCc1ccc(S(N)(=O)=O)cc1)C(=O)N1CCc2ccccc21 (stereo not drawn)	-14.0%	3.9%	-17.9%	27.9%	4.0%
CCOc1ccc(Nc2nc(-c3cccc(Cl)c3)c3c(n2)-c2ccccc2OC3)cc1	?	12.6µM*	-38.5%	-7.5%	.
CCOC(=O)c1c(N)n(-c2cccc(OC)c2)c2nc3ccccc3nc12	-2.9%	-8.1%[59 µM]	-2.7%	32.6%	.
Cc1ccc(NC(=O)N2CCCCCC2)cc1	-4.1%	.	-0.2%	34.4%	5.8%
O=C(N/N=C/c1cc(Cl)cc([N+](=O)[O-])c1O)c1cccc(S(=O)(=O)N2CCOCC2)c1	39.8µM*	50.1µM*	25.1µM*	-32.4%	.
COc1ccccc1NC(=O)Nc1nc(CC(=O)Nc2cc(F)ccc2F)cs1	-34.5%	31.6µM*	-36.9%	-17.4%	.
CN(c1ccccc1)S(=O)(=O)c1ccc(C(=O)NCc2ccc(F)cc2)cc1	7.8%	.	.	21.4%	.
CCc1cccc(C)c1NC(=O)Cn1nnc(-c2nc(-c3ccccc3F)no2)c1N	-26.2%	?	56.2µM*	43.9%	.
Cn1cnnc1SCC(=O)c1cccc([N+](=O)[O-])c1	-20.0%	-5.1%[59 µM]	-8.5%	-1.2%	-26.9%
CC1(c2ccc(Cl)cc2)NC(=O)N(CC(=O)Nc2ccc(N3CCCCC3)cc2)C1=O (stereo not drawn)	?	50.1µM*	?	-23.5%	.
CC(C)(C)NC(=S)NC(=O)C12CC3CCC(CC(C3)C1)C2	89.1µM*	-8.6%[59 µM]	-38.4%	-15.2%	11.3%
Oc1cccc(/C=N/c2c(-c3ccco3)nc3ccccn23)c1	?	50.1µM*	56.2µM*	?	?
Cc1[nH]nc2c1C(c1ccc(F)cc1)C(C#N)=C(N)O2 (stereo not drawn)	-17.8%[11.4 µM]	-2.0%[59 µM]	.	33.9%	12.8%
O=C(COc1ncnc2sccc12)N1CCN(C(=O)c2ccco2)CC1	?	50.1µM*	?	19.7%	0.4%
CN(C)c1ccc(C(CNS(=O)(=O)c2ccc(F)c(F)c2)c2c[nH]c3ccccc23)cc1 (stereo not drawn)	22.4µM*	39.8µM*	22.4µM*	31.6µM*	3.7%
Clc1ccc(OCCSc2ncccn2)c(Br)c1	128.1%	462.5%	251.4%	130.0%	-0.7%
CN1CCN(C2=C(Cl)C(=O)C(c3cnc(N4CCCCC4)s3)=C(Cl)C2=O)CC1	4.47µM*	8.9%[59 µM]	12.7%	?	-9.7%
CCS(=O)(=O)C1=NN2C(=N)/C(=C\c3ccc(OCCOc4cccc(OC)c4)c(OC)c3)C(=O)N=C2S1	56.2µM*	56.2µM*	35.5µM*	5.3%	-28.7%
Cc1cc(Nc2ccc(N3CCC(C)CC3)cc2)n2ncnc2n1	?	-49.9%[12.7 µM]	56.2µM*	1.5%	-4.9%
O=C(C1CCN(C2CC(=O)N(c3ccc(F)cc3)C2=O)CC1)N1CCOCC1 (stereo not drawn)	?	?	-3.3%	30.7%	-13.8%
CC(=O)C1=C(O)C(=O)N(c2ccc(O)cc2)C1c1ccc(F)cc1 (stereo not drawn)	-21.0%	?	-3.7%	12.0%	1.9%
C=C1C(=O)C=C2CN(C(=O)c3ccccc3)[C@@](Cc3ccc(OC)cc3)(C(=O)OC)[C@@H]12	.	.	.	.	3.98µM*
SMILES	JMJD2A Tudor inh	G9a inh	BAZ2B block	HP1b binding inh	Sfp PPTase inh
CN(c1ccccc1)S(=O)(=O)c1cccc(NC(=O)c2nn(C)c(=O)c3ccccc23)c1	-23.5%	-5.9%[2.33 µM]	6.4%	18.5%	.
COc1ccc(CCC(=O)N2CCCC(Nc3ccc(OC)cc3)C2)cc1 (stereo not drawn)	-28.3%	39.8µM*	?	-10.6%	12.9%
S=c1[nH]nc(COc2ccccc2)n1/N=C/C=C/c1ccco1	20µM*	.	44.7µM*	?	56.2µM*
O=C(NCCc1c[nH]c2ccccc12)c1ccc([N+](=O)[O-])cc1	-17.6%	19.2%[59 µM]	-15.2%	-0.6%	-2.6%
CC1(C)Cc2c(c(-c3ccco3)[nH]c(=O)c2C#N)CO1	0.9%	5.8%[59 µM]	0.5%	57.8%	-11.0%
COc1ccc(-c2n[nH]c(=S)n2-c2ccccc2C)cc1OC	11.2µM*	7.94µM*	-20.1%	33.5%	-19.7%
CCCOc1ccc(NC(=O)CC2C(=O)N(c3ccc(F)cc3)C(=O)N2CC(C)C)cc1 (stereo not drawn)	-12.1%	-1.4%[59 µM]	-6.2%	2.3%	.
O=C(Nc1ccc(C(=O)N2CCCCC2)cc1)C1CC1	-3.6%	.	.	44.4%	.
O=C1C2CCCN2C(c2ccc(Br)cc2)N1c1ccc(F)cc1 (stereo not drawn)	-7.1%	4.7%	5.9%	51.8%	24.7%
COC(=O)[C@@]1(Cc2ccc(OC)cc2)[C@H]2c3cc(C(=O)N(C)C)n(Cc4ccc(C)o4)c3C[C@H]2CN1C(=O)c1ccccc1	.	.	.	.	25.1µM*
CN(C)c1nc(C(=O)O)nc(N2CCOCC2)n1	31.6µM*	?	-28.2%	-0.1%	7.0%
CN1CCC(=NNc2ncnc3sc4c(c23)CCCC4)CC1	?	-5.8%[59 µM]	?	3.0%	10µM*
CC(C)CN1CCNC(=O)C1CC(=O)NCCc1ccc(C(F)(F)F)cc1 (stereo not drawn)	-3.5%	?	-19.8%	24.3%	-8.0%
Cn1c(NN)nc2sc3c(c2c1=O)CC(C)(C)OC3	?	-30.9%[59 µM]	-3.9%	-9.6%	?
Oc1c(C(c2ccccn2)N2CCC(Cc3ccccc3)CC2)cc(Cl)c2cccnc12 (stereo not drawn)	50.1µM*	3.55µM*	50.1µM*	?	?
CCn1nc(NC(=O)c2ccco2)c2cc3cc(C)ccc3nc21	2.5%	2.2%	7.1%	48.1%	-4.1%
COc1ccccc1C(=O)Nc1cc(C)on1	0.7%	-20.4%	2.5%	50.1%	17.3%
O=C(N/N=C/c1cc(Br)cc(Cl)c1O)c1ccc2c(c1)OCO2	?	.	.	36.4%	.
COc1ccccc1C(=O)Nc1cccc(C(=O)OCc2cc(=O)n3c4c(sc3n2)CCCC4)c1	-14.2%	4.7%[59 µM]	-6.7%	18.4%	.
